Compound activity: PubChem, National Center for Advancing Translational Sciences (NCATS)
POLH inh – DNA polymerase eta (human) inhibition. Q9Y253. recombinant Pol eta, fluorescent DNA replication assay. Potency, µM (series often up to 114 µM), actives largely listed as inhibitors. hit rate 1.2% among 390,000
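Fluorescent replication assay: 50 nM final substrate added after a 15 min room-temperature compound preincubation with 10 nM enzyme. Signal taken at 0 min and again at 10 min.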
WRN inhibitor – blocks human WRN helicase; Q14191; WRN helicase unwinding, fluorescent forked duplex, kinetic; Potency, µM (top dose mostly 114 µM), hits mostly inhibitors; hit rate 0.46% among 360,000; further: nearly all actives have a fitted effect of over 55% in size
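Kinetic red-fluorescence monitoring (525/598 nm) tracks WRN helicase activity after 100 nM fluorophore-quencher forked duplex and 2 mM ATP are added to 20 nM enzyme pretreated 15 min at room temperature with compound.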
Pol kappa inh – inhibitors of human DNA polymerase kappa; Potency, µM (highest dose often 107 µM), most hits filed as inhibitors; hit rate 0.53% among 400,000; purified Pol kappa, fluorescent DNA synthesis assay, 10 min
Target sequence (Q9UBT6 whole entry, looked up): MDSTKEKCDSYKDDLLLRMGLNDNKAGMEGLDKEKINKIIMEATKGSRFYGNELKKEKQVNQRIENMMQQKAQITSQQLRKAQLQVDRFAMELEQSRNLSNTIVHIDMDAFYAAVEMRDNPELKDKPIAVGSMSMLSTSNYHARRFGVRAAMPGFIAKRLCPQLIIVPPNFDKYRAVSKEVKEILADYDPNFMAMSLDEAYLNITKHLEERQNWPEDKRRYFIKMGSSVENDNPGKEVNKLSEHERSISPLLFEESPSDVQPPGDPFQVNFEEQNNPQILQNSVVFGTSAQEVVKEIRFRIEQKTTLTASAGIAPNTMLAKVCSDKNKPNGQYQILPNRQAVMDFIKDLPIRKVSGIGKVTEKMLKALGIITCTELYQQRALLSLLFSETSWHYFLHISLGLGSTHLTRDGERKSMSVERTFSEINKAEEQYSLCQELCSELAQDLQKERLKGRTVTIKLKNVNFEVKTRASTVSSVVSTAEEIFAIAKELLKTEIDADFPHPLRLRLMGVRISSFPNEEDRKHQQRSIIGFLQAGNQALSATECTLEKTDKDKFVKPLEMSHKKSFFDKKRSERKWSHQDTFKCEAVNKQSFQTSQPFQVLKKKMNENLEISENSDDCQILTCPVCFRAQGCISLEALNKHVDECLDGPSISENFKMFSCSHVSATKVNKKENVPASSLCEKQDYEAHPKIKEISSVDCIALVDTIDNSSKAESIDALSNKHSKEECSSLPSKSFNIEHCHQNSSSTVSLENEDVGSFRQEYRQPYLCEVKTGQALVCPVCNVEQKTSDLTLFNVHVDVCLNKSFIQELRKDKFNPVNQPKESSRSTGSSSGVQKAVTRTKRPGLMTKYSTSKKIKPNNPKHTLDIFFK
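Readout: fluorescence, taken kinetically at 0 and 10 min. Conditions: 10 nM Pol kappa, 15 min RT compound preincubation, 50 nM substrate final. Controls: enzyme-free buffer wells.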
Pol beta inh – blocks human DNA polymerase beta activity | Pol beta primer extension/strand displacement, fluorescence kinetic | hit rate 1.3% among 340,000 | AID 485314 | Potency, µM (top dose mostly 114 µM), hits mostly inhibitors | P06746
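Preincubation: enzyme (10 nM) with compound, 15 min, RT. Reaction: substrate added to 50 nM final. Reads: 0 and 10 min. Analysis: normalized, Hill fit.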
Pol iota inh – inhibitors of human DNA polymerase iota; Pol iota fluorescent replication assay, 10 min; Q9UNA4; hit rate 1% among 390,000; Potency, µM (series often up to 115 µM), actives largely listed as inhibitors
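Pol iota at 10 nM preincubated 15 min with compounds at room temperature; reaction started with fluorescent substrate, 50 nM final. Fluorescence read kinetically at 0 and 10 min; buffer-only wells as negative control.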
FEN1 inh – blocks human flap endonuclease 1; P39748; Recombinant FEN1 flap cleavage, fluorescence, 15 min; Potency, µM (doses to about 114 µM), hits mostly inhibitors; hit rate 0.35% among 390,000; AID 588795; further: nearly all actives have a fitted effect of over 65% in size
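Compounds are tested as a concentration series against 10 nM FEN1; after a 15 min room-temperature preincubation, 50 nM substrate starts cleavage, with plate reads at 0 and 15 min. Normalized responses are fitted by a Hill equation.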
Hits are given with their value; – = inactive; ? = inconclusive; · = not tested or not shown; [ ] = dose if it differs, or a comment. The list is not random: actives were taken first. Their share in the collection is about 2.4%. The call rests on the fitted dose curve; in most records, active means well fitted curve in the direction sought with a large enough effect; inconclusive means small, poorly fitted or top-dose-only effect, or another doubt; inactive means no such curve, though single readings can be large; an effect the other way counts as inactive or inconclusive.

SMILES	POLH inh	WRN inhibitor	Pol kappa inh	Pol beta inh	Pol iota inh	FEN1 inh
C=CCCn1c(Cl)c(C#N)sc1=O	·	·	–	·	–	–
CCOc1cc(-c2ccc(OC(=O)c3ccccc3)c(OC)c2)cc(=O)c2c(C)oc(C)c12	–	·	–	–	–	–
O=C1/C(=C\c2ccc(Br)o2)Cc2ccccc21	?	–	–	40µM	?	–
CC(=O)NC(Cc1ccc(O)cc1)C(=O)NCC(N)C(=O)c1ccccc1 (centres undefined)	·	·	–	·	–	–
CC(=O)N/N=C/c1ccc([N+](=O)[O-])o1	·	·	–[19.4 µM]	·	·	·
CC(=O)c1ccc(NC(=O)c2ncn(-c3ccccc3)n2)cc1	–	·	–	–	–	–
Cc1cccc(NC(=O)Cn2cc(C(=O)c3ccco3)c3ccccc32)c1C	79.4µM	·	–	?	?	–
O=C1CSC(=S)N1/N=C/c1ccc(O)c(O)c1O	0.71µM	10µM	0.71µM	0.32µM	–	2.8µM
COc1cc([N+](=O)[O-])ccc1-c1ccc(/C=N/NC(N)=O)o1	–	–	–	?	89µM	–
N#C/C(=C\c1ccccc1OCc1ccc(C(=O)O)cc1)C(=O)Nc1ccc(O)cc1	?	–	–	–	?	–
Cc1ccc(C(=O)C=Cc2cccc(C)c2)cc1	–	–	–	·	?	–
COc1ccccc1CNC(=O)COC(=O)c1cc(C)nc2ccccc12	–	–	–	·	–	–
Cc1nn(CC(=O)NC2CC2)c(=O)c2cc3cc(F)ccc3n12	–	·	–	–	–	–
O=c1[nH]c(Nc2nc3ccccc3o2)nc2c1CCCC2	–	–	–	–	–	–
COc1cc(NC(=O)C2CC(c3c(F)cccc3Cl)=NO2)c(OC)cc1Cl (centres undefined)	–	–	–	–	–	–
CC(/C=C1\SC(=S)N(NC(=O)c2ccncc2)C1=O)=C\c1ccccc1	–	?	–	–	?	–
S=c1[nH]nc(-c2cccc(Cl)c2)n1/N=C/c1ccco1	?	–	–	?	?	–
O=C(Cc1ccc(S(=O)(=O)N2CCCC2)s1)Nc1nc2c(s1)CCCC2	17.8µM	–	–	?	?	–
O=C1/C(=C/c2ccco2)Oc2c1ccc(O)c2CN1CCCCC1	22.4µM	?	79.4µM	20µM	?	–
Cc1cc(=O)[nH]c2cc(N)ccc12	·	·	–	·	–	–
O=C(NCc1ccco1)c1ccc(S(=O)(=O)N2CCOCC2)cc1	?	–	?	35µM	16µM	–
COC1=C(Nc2ccccc2)C(=O)c2ccccc2C1=O	–	–	–	?	18µM	–
C[C@@H]1OC(O[C@H]2[C@H](Oc3cc(O)c4c(=O)c(O)c(-c5ccc(O)cc5)oc4c3)O[C@H](CO)[C@@H](O)[C@@H]2O)[C@H](O)[C@H](O)[C@H]1O (some centres undefined)	·	·	–	·	·	·
C/C(CC(=O)Nc1cccc(Cl)c1Cl)=N\NC(=O)c1ccccc1C	–	–	–	50.1µM	–	–
COc1cc2c(cc1OC)C1C(=O)c3ccc4c(c3OC1CO2)C=CC(C)(C)O4 (centres undefined)	·	·	–	·	·	·
SMILES	POLH inh	WRN inhibitor	Pol kappa inh	Pol beta inh	Pol iota inh	FEN1 inh
N=C1Sc2ccccc2C2=NCCCN12	–	·	·	–	–	·
O=C(COc1ccc(Cl)cc1)OCc1cc(=O)n2nc(-c3cccs3)sc2n1	?	·	–	25µM	?	–
CCN(C(=O)CSc1nc2ccccc2n1CC(=O)NCc1ccc(OC)cc1)c1ccccc1	–	·	–	–	?	–
COc1cc2oc(-c3ccccc3)cc(=O)c2cc1OC	·	·	–[19.4 µM]	·	·	·
O=C(C[n+]1cccc2cc(Cl)ccc21)c1ccc2c(c1)CCCC2	·	·	–	·	–	–
O=[N+]([O-])c1c(NCc2ccco2)ccc2nonc12	–	–	–	3.2µM	–	–
CCOc1ccc(C(=O)OCC(=O)NCc2ccco2)cc1OCC	?	?	?	20µM	?	–
Cc1ccc(C(=O)ONc2ccc(N=NC(=O)c3ccccc3O)cc2)cc1	8.91µM	–	–	–	–	–
Cc1coc2cc3oc(=O)c(CCC(=O)NCCN4CCOCC4)c(C)c3cc12	–	–	?	–	89µM	–
C/C(=N\NC(=O)c1cc2ccccc2cc1O)c1ccc(C)o1	–	–	–	79µM	?	–
CC(C)c1nn2c(=O)cc(COC(=O)c3ccc(NC(=O)C4CCCCC4)cc3)nc2s1	79.4µM	·	–	–	–	–
CCn1cc2nc(SCC(=O)Nc3ccc(C)cc3C)n(Cc3ccc(C)cc3)c(=O)c2n1	79µM	·	–	10µM	–	–
Nc1c(C(=O)NCCc2ccccc2)nnn1CC(=O)Nc1ccc(Cl)cc1	–	·	–	?	79µM	–
O=C(N/N=C/c1ccccc1C(=O)O)c1cc(-c2ccc3c4c(cccc24)CC3)n[nH]1	?	–	–	56µM	–	–
CSc1ccc(/C=C2\C(=N)N3N=C(CC(=O)N4CCOCC4)SC3=NC2=O)cc1	–	–	?	–	?	–
COCCNc1ncnc2ccc(-c3ccc(N(C)C)cc3)cc12	·	·	–	·	·	·
CC1CCN(Cc2c(O)ccc3c2O/C(=C\c2ccco2)C3=O)CC1	56.2µM	?	?	11.2µM	?	–
CN(C)c1ccc(C=O)c(O)c1	·	·	?	·	50.1µM	–
O=c1cc(-c2ccccc2)nc2c(-c3ccccc3)c(C(F)(F)F)[nH]n12	?	–	–	79µM	–	–
CN(C)CCCNc1nccc(N2CCN(C)CC2)n1	·	·	–	·	–	–
CCC(CC)c1nnc(NC(=O)Cc2cccs2)s1	79µM	–	–	?	–	–
CCOc1cc(/C=C2/C(=N)N3OC(C)=CC3=NC2=O)ccc1OC(=O)c1ccco1	–	–	–	–	–	–
CCOC(=O)c1c(SCC(=O)Nc2nc3ccc(C)cc3s2)nc(=O)[nH]c1C	–	·	–	?	89.1µM	–
CCOC(=O)c1ccc2c(c1)N(Cc1ccc(F)cc1Cl)C(=O)c1ccccc1S2	–	·	–	–	–	–
CCc1ccc(/C=C/C(=O)c2cc(Br)ccc(=O)c2O)cc1	?	–	?	16µM	?	?
SMILES	POLH inh	WRN inhibitor	Pol kappa inh	Pol beta inh	Pol iota inh	FEN1 inh
CCS(=O)(=O)N1CC(=O)N(c2ccc(Cl)cc2C)C(C)(C(=O)NC2CCCCCC2)C1 (centres undefined)	–	·	–	–	–	–
COc1ccc(/C=C2\SC(=O)N(CCC(=O)Nc3ccc(S(=O)(=O)Nc4nccs4)cc3)C2=O)cc1	–	–	–	50.1µM	–	–
O=C(Nc1ccc(F)cc1)c1ccc2c(c1)NC(=O)c1ccccc1S2	–	·	–	–	–	–
COc1ccc(/C=C2\SC(=Nc3ccccc3OC)NC2=O)cc1	79.4µM	–	–	–	?	–
CCOc1ccc2nc(SCC(=O)Nc3ccc(S(=O)(=O)N4CCCC4)cc3)c(C)cc2c1	–	–	–	–	?	40µM
CCN(CC)CCN(C(=O)/C=C/c1cccs1)c1nc2ccc(Cl)cc2s1	–	–	–	–	–	–
Oc1ccc(N=Nc2ccc(Br)cc2)c(O)c1	–	–	–	–	–	–
